Screens from PubChem.
Sampled rows, rich in hits. Any-hit rate of the full collection: about 3.5%.
Bead autofluor – compound fluorescence in toxin protease inhibitor counterscreen; compound autofluorescence counterscreen, microsphere flow cytometry; hits give high values; fluorescence intensity (test concentration not listed); 360,000 compounds, 3.1% hits; in the data active = fluorescence intensity above about 16000; inconclusive = no clear call, values can overlap the other calls
SARS 3CLpro inh – SARS-CoV 3CLpro protease inhibition; P0C6X7; recombinant SARS-CoV 3CLpro, quenched FRET peptide cleavage; inhibition, % at 6 µM; 290,000 compounds, 0.14% hits; AID 1706; in the data active = inhibition above about 12%
Anthrax LF prot – anthrax lethal factor protease inhibition. P15917. multiplex microsphere protease cleavage assay, LF. inhibition, % at 10 µM. 360,000 compounds, 0.12% hits. AID 588501; note: plate controls were buffer without enzyme for full effect and enzyme alone for no effect
BoNT-A LC inh2 – inhibitors of Botulinum neurotoxin A light chain protease; multiplex microsphere protease substrate cleavage, flow cytometry; inhibition, % at 10 µM; 360,000 compounds, 0.17% hits; note: plate controls were buffer without enzyme for full effect and enzyme alone for no effect
BoNT F protease – inhibitors of Botulinum neurotoxin F light chain protease; 360,000 compounds, 0.22% hits; inhibition, % at 10 µM; Multiplex microsphere protease cleavage assay, flow cytometry; in the data active = inhibition above about 35%, passing the limit was not always enough; inconclusive = no clear call, values can overlap the other calls; note: plate controls were buffer without enzyme for full effect and enzyme alone for no effect
Active calls of the source: *; ? = inconclusive; · = no result given. Cut-off read from the data, not from the text of the source, unless noted: active = inhibition above about 30%; inconclusive = no clear call, values can overlap the other calls; inactive = below that.

SMILES	Bead autofluor	SARS 3CLpro inh	Anthrax LF prot	BoNT-A LC inh2	BoNT F protease
Cc1ccc2cc(CN(CC3CCCO3)S(=O)(=O)c3ccccc3)c3nnnn3c2c1 (configuration not stated)	17821*	-4.2	-6.4	9.9	9.6
CCCNC(=O)NC1CCCCCCC1	2182	0.9	-1.5	-0.1	-6.2
COc1cccc2cc(C(=O)NC(C)C3CCCO3)c(=O)oc12 (configuration not stated)	16163*	-5.6	-3.9	-0.6	-3.6
C/C(=N\S(=O)(=O)c1ccc(C)cc1)Nc1cc(C(C)C)c(O)cc1C	2429	-0.4	0.1	-0.4	-2.8
COc1cc(C(=O)Nc2ccc(N(C)C)cc2)c([N+](=O)[O-])cc1OC	2134	-5.7	-5.7	0.6	-32.2
Cc1ccsc1C1Nc2ccc3ncccc3c2C2=C1C(=O)CCC2 (configuration not stated)	20032*	-0.1	1.2	2.7	0.5
O=C(NCc1ccccc1)c1ccc(-c2cn[nH]c2)c2ccoc12	3750	·	3.0	-0.6	-0.4
CC(C)CN(Cc1cc2ccccc2[nH]c1=O)C(=O)c1cccnc1	22057*	-3.0	-2.4	?	-8.9
O=C(Cn1c(=O)c2c(ncn2Cc2ccccc2)n(Cc2ccccc2)c1=O)NC1CC1	19673*	-10.3	-1.5	1.3	-0.4
CC(C)Cn1c(N)c(C(=O)CSc2nnc(-c3ccco3)n2C)c(=O)n(C)c1=O	3941	·	6.5	-0.1	1.5
CCC(=NCc1cccnc1)c1c(O)n(C2CCCCC2)c(=O)[nH]c1=O	20661*	0.2	-3.6	0.1	-0.2
Cn1c(SCCN2CCCCC2)nnc1-c1ccccc1Br	4517	-6.0	0.1	0.1	6.6
COc1ccc(OC)c(C(=O)CC2OC(=O)c3ccccc32)c1 (configuration not stated)	4190	-1.0	2.5	0.8	13.1
CCN1CCN(CC(=O)c2c(C)n(C)c3ccc(OC)cc23)CC1	?	-3.8	3.7	0.7	2.8
Cc1cc(O)c(C(=O)/C=C/c2ccc(Cl)cc2)c(=O)o1	3737	-0.1	6.5	-0.8	?
CCCCSc1nnc(-c2ccc(OC)cc2)n1C	2835	7.1	0.2	0.9	6.7
CC(=O)Nc1ccc(-c2ccc(NC(C)=O)cc2)cc1	1977	3.1	-0.8	0.0	-2.3
CCN(CC)S(=O)(=O)N1CCC(C(=O)NC2CCCc3ccccc32)CC1 (configuration not stated)	20617*	-3.4	0.5	4.6	5.6
O=C(NCc1ccc(F)cc1)c1cc(-c2ccco2)on1	23399*	-4.0	-1.8	-3.2	-5.6
CCCCC(=O)Nc1cccn2ncnc12	4544	4.8	-5.5	0.6	0.2
Clc1cccc(Cl)c1Cn1cc(Br)cn1	16279*	2.8	-1.4	0.9	2.6
COc1ccc(-n2cc3c(-c4cccc(Br)c4)nnc(C)c3n2)cc1	48432*	-0.8	17.3	7.7	30.9
COC(=O)c1ccccc1NC(=O)c1cc2nc(C3CC3)cc(C(F)(F)F)n2n1	21329*	0.7	-2.4	-4.3	-3.2
C/C(N)=C(/C#N)C(=O)COC(=O)Cc1coc2cc(C)ccc12	4482	-1.0	-1.9	-1.7	-11.1
C=CCN1C(=O)c2cccc3c(N4CCCCC4)ccc(c23)C1=O	6017	3.2	14.6	30.3*	14.5
SMILES	Bead autofluor	SARS 3CLpro inh	Anthrax LF prot	BoNT-A LC inh2	BoNT F protease
COc1ccccc1Oc1cc(C#N)c(C#N)cc1-n1nnc2ccccc21	22329*	-1.7	-7.6	1.5	2.5
COc1ccc(C(=O)C2CCCN(Cc3c(O)cccc3OC)C2)cc1OC (configuration not stated)	4574	0.5	-18.4	-3.3	36.9*
O=C(CCSc1ccccc1)Nc1nccs1	16866*	5.7	-0.1	?	-2.2
Cc1nn(-c2ccccc2)cc1/C=N/O	5979	-5.6	-9.3	-0.4	-1.9
Cn1c(=O)oc2cc(S(=O)(=O)N3CCN(c4cccc(Cl)c4)CC3)ccc21	22890*	-3.0	0.0	2.3	0.7
N#CCCCSc1ncccc1-c1nc2ccccc2[nH]1	19935*	2.8	-5.3	1.5	1.4
CCOC(=O)c1sc(NC(=O)c2ccc(CC)s2)nc1C	19861*	-2.1	-1.8	1.9	1.5
N#CCc1c(C#N)c(N)nc(N2CCN(c3ccc(F)cc3)CC2)c1C#N	12133	4.3	1.2	-1.2	-6.0
